From PubChem
NS1 inh = inhibitors of influenza NS1 protein function | Potency, µM (series often up to 46.1 µM), for the others: at the top dose activity, positive = more growth | AID 2326 | actives 0.4% (n = 270,000); note: actives are rising curves; nearly all actives have a fitted effect of over 50% in size
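Read-out: OD600 growth recovery of NS1-expressing budding yeast. Cells grown overnight at 30C in -URA glucose medium, washed, resuspended and diluted 1:100 in 2% galactose assay medium, pH 6.0. Same strain lacking NS1 served as positive control.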
Pf growth 96h = inhibits malaria parasite growth, 96 h | P. falciparum luciferase reporter growth, 96 h | actives 6.9% (n = 320,000) | Potency, µM (top dose mostly 28.7 µM), for the others: top-dose activity change, negative = inhibition, hits mostly inhibitors | AID 504834; active = well fitted inhibition curve with a large enough effect; inconclusive = small, poorly fitted or top-dose-only effect, or another doubt; inactive = no such curve, though single readings can be large or run the other way; note: % is set by controls: 0 for no effect and ±100 for the full control effect
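Two parasite generations (96 h, 37 C, 5% CO2) of compound exposure in infected erythrocytes (0.05% parasitemia, 2% hematocrit). Luciferase-reporter P. falciparum; decreased luminescence indicates inhibited growth, aimed at apicoplast-acting delayed death.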
RE007 growth inh = less growth of the S. pombe RE007 Vpr strain; Potency, µM (series often up to 92.2 µM), inactives show top-dose activity change, negative = less growth, usual class: inhibitors; actives 0.21% (n = 360,000); S. pombe RE007 Vpr strain, BacTiter-Glo ATP luminescence, 24 h; active = well fitted falling curve with a large enough effect; inconclusive = small, poorly fitted or top-dose-only effect; inactive = no such curve, though single readings can be large or run the other way; note: % is set by controls: 0 for no effect and ±100 for the full control effect; nearly all actives have a fitted effect of over 50% in size
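Fission yeast RE007 carrying one integrated HIV-1 vpr copy, seeded at OD 0.01 in PMG+AL medium with 23 nL pinned compound. Grown 24 h at 30 degrees; viability read by BacTiter-Glo luminescence after 5 min.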
SARS PLP yeast = SARS-CoV PLP inhibition in yeast | actives 0.19% (n = 330,000) | Potency, µM (doses to about 32.9 µM), for the others: at the highest dose activity, positive = growth rescue, hits mostly activators | S. cerevisiae expressing SARS-CoV PLpro, growth rescue; note: 0% is about no effect; nearly all actives have a fitted effect of over 55% in size
Pf growth 48h = inhibits P. falciparum growth in the first generation, 48 h; P. falciparum luciferase growth in erythrocytes, 48 h; Potency, µM (doses to about 28.7 µM), for the others: at the top dose activity change, negative = inhibition, usual class: inhibitors; actives 5.9% (n = 310,000); active = well fitted inhibition curve with a large enough effect; inconclusive = small, poorly fitted or top-dose-only effect, or another doubt; inactive = no such curve, though single readings can be large or run the other way; note: % is set by controls: 0 for no effect and ±100 for the full control effect
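In quantitative HTS format, infected erythrocytes bearing luciferase-reporter parasites were treated for a single generation at 37 C. Luminescence after adding detection reagent served as the growth measure.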
Active calls of the source: *; ? = inconclusive; · = not tested or not shown; [ ] = remark or other dose. An excerpt weighted towards active compounds, which were near 9.5% of everything screened. Unless noted, calls come from the whole dose curve. Potency is the fitted concentration of half-maximal effect.

SMILES	NS1 inh	Pf growth 96h	RE007 growth inh	SARS PLP yeast	Pf growth 48h
O=[N+]([O-])c1cccc(N=Nc2ccc(O)cc2O)c1	·	·	-28.0%	·	·
COc1ccc(-c2csc(N3CCN(S(=O)(=O)c4ccc5c(c4)NC(=O)CO5)CC3)n2)cc1	21.3%	11.7µM*	20.2%	-3.0%	8.28µM*
COc1ccc(CCNc2ncnc3c2[nH]c2cc(OC)c(OC)cc23)cc1OC	1.4%	1.85µM*	27.0%	2.4%	?
COc1ccc(CNc2nc3ccccc3n2C(C)C)c(O)c1	5.8%	?	-10.4%	-0.9%	11.7µM*
CCCn1c(C2CCCN2c2nc(-c3cccc(Br)c3)cs2)nc2ccccc21 (configuration not stated)	25.5%	1.85µM*	-21.1%	17.4%	?
CC(=O)Nc1ccc(-n2c(C)nc(=O)c(-c3ccccc3)c2C)cc1	2.6%	5.22µM*	4.0%	-0.8%	-12.0%
CN1CCN(Cc2cc(=O)n3ccsc3n2)CC1	-3.4%	?	-2.2%	2.2%	-4.6%
OCC1(Cc2cccc(C(F)(F)F)c2)CCN(Cc2cc3ccccc3o2)CC1	-1.6%	-20.9%	?	-1.7%	?
CCN(CC)c1ccc(/C=N/N2CC(=O)NC2=S)cc1	·	3.7µM*	0.2%	0.4%	?
CC[C@H](CN(C)C)C(=O)c1ccco1	-3.9%	·	·	·	·
COc1ccc(CCNc2c3ccccc3nc3ccccc23)cc1OC	-48.4%	1.85µM*	-23.6%	-6.1%	1.47µM*
COc1cc(CNc2cc(C)ccc2C)cc(OC)c1OC	-4.1%	?	3.7%	-5.9%	5.22µM*
O=C(CN1CCN(c2ccccc2)CC1)Nc1cccc(C(F)(F)F)c1	?	-24.2%	5.2%	-0.6%	5.3%
O=C(O)C1C2C=CC3(CN(c4cccc(C(F)(F)F)c4)C(=O)C13)O2 (configuration not stated)	3.4%	10.4µM*	-2.5%	0.7%	1.1%
COc1ccc(C)cc1-n1nnnc1SCC(=O)N1CCC(C(=O)Nc2nccs2)CC1	4.3%	1.65µM*	3.6%	-1.2%	-59.8%
COc1ccccc1OCCNC(=O)CN(c1cccc(C)c1)S(=O)(=O)c1ccccc1	-20.3%	-23.5%	4.1%	6.4%	14.7µM*
CCOC(=O)C1(CCc2ccccc2)CCN(Cc2c(O)cccc2OC)CC1	-5.0%	31.2%	3.9%	-0.9%	0.262µM*
COc1cc(NC(=O)c2cc(C(C)C)on2)cc(OC)c1OC	-21.2%	?	-2.3%	-6.6%	·
CC(C)CCNC(=O)c1onc(CSc2nc3ccccc3[nH]2)c1C(=O)NCCC(C)C	19.6%	2.33µM*	-4.2%	0.4%	?
CCOc1cccc(/C=N/Nc2nc(N3CCCC3)nc(N3CCCC3)n2)c1O	10.6%	-1.5%	-0.2%	0.0%	0.828µM*
Oc1ccc2cc(Br)ccc2c1CN1CCCC1	·	4.65µM*	-13.1%	-3.3%	?
Cc1nn(-c2cc(N3CCCCC3)ccc2[N+](=O)[O-])c(=O)c2ccccc12	-0.9%	-18.4%	0.4%	7.5%	?
COc1ccc(C(=O)Nc2nnc(Cc3ccc(OC)c(OC)c3)s2)cc1	-2.8%	0.0%	4.6%	2.0%	0.0%
COc1ccc(-n2cc(CNC(C)c3ccncn3)c(-c3cccc(F)c3)n2)cc1 (configuration not stated)	4.1%	?	-23.8%	0.4%	-14.6%
COC(=O)C1C(=O)N(S(=O)(=O)c2ccc([N+](=O)[O-])cc2)c2ccccc21 (configuration not stated)	·	·	-8.0%	·	·
SMILES	NS1 inh	Pf growth 96h	RE007 growth inh	SARS PLP yeast	Pf growth 48h
Cc1cc(C(=O)N2CCC2(C)C(=O)O)c(C)o1 (configuration not stated)	·	·	-9.8%[18.4 µM]	·	·
CCC(=O)N1CCCC(C(=O)Nc2nc3ccccc3[nH]2)CC1 (configuration not stated)	·	·	12.4%	·	·
Cc1cccc(CN2C(=O)N/C(=C/c3cc(C)n(-c4ccccn4)c3C)C2=O)c1	13.0%	·	0.2%	-1.1%	13.1µM*
COc1ccc(-c2nc(C)ncc2N=Nc2ccccc2)cc1	6.6%	3.7µM*	7.5%	1.9%	9.28µM*
COc1cccc(CN2CC(C(=O)NCCc3ccccc3C(F)(F)F)CCC2=O)c1 (configuration not stated)	8.5%	30.0%	-1.3%	13.5%	?
CC[C@@]1(C(=O)OC)N[C@H](CN(C)C(=O)Nc2ccc(OC)cc2)[C@@H]2C(=O)N(Cc3ccccc3)C(=O)[C@@H]21	·	·	-3.4%	-6.0%	·
COc1ccc([C@@H]2[C@@H]3C(=O)N(C(C)(C)C)C(=O)[C@@H]3[C@]3(C)C(=O)N(c4cccc(Br)c4)C(=O)N23)cc1	-20.6%	?	1.1%	14.4%	?
COc1ccc(C(C(=O)NCc2ccccc2)N(C(=O)c2snc(C(N)=O)c2N)C2CCCC2)cc1 (configuration not stated)	4.2%	66.8%	-3.1%	1.0%	14.7µM*
COC(=O)C1=C(c2cccc(C#N)c2)C[C@@H]2CC[C@H]1N2C(=O)NCCOc1ccccc1Cl	·	?	1.0%	1.1%	13.1µM*
O=C(O)C(C(=O)O)P(=S)(S)c1ccccc1 (configuration not stated)	-0.5%	·	·	·	·
CCNC(=O)NC(=O)C(C)OC(=O)c1c(C)nn(Cc2ccccc2)c1Cl (configuration not stated)	-2.0%	?	23.1%	4.3%	13.1µM*
CCOC(=O)c1c(C)[nH]c(C)c1S(=O)(=O)N1CCOCC1	4.5%	6.57µM*	0.7%	-2.0%	28.0%
Cc1oc(=O)c(NC(=O)c2cccc(Cl)c2)cc1C(=O)c1ccccc1	-170.4%	48.8%	14.1µM*	-29.2%	?
Nc1nc(N)nc(-c2cc([N+](=O)[O-])ccc2O)n1	·	2.08µM*	1.9%	-7.5%	-16.8%
CC(C)(C)C(=O)c1c(N)[nH]c(C(=O)c2ccccc2)c1-c1ccccc1Br	·	·	4.0%	·	·
Cn1ncc([N+](=O)[O-])c1C(=O)Nc1ccc(-c2nc3ccccc3o2)cc1	·	4.65µM*	-12.6%	-0.2%	6.5%
COc1ccc(CCNC(=O)Cn2nnc(C(=O)Nc3cc(C)ccc3C)c2N)cc1OC	13.3%	?	2.2%	-2.6%	7.7%
O=C(NN=Cc1ccc(OC(F)F)cc1)c1ccc(NS(=O)(=O)c2cccs2)cc1	·	·	0.8%	0.7%	·
CC1(C)CC(=O)c2cc(OCC(=O)N3CCCCCC3)ccc2O1	-4.2%	13.1µM*	-5.7%	9.7%	?
CCn1cc(C(=O)O)c(=O)c2ccc(C)nc21	-25.9%	4.9%	10.6%[18.4 µM]	0.0%	5.2%
O=C(Cc1ccc2c(c1)OCCO2)Nc1cc(C(F)(F)F)ccc1N1CCOCC1	·	?	3.7%	-3.7%	14.7µM*
COc1ccc(CSc2nc(C)[nH]c2[N+](=O)[O-])cc1[N+](=O)[O-]	0.6%	2.2%	9.3%	-0.3%	32.4%
CC(C)c1ccc(C(C(=O)NC2CCCCC2)N(C(=O)c2ccccn2)c2cccnc2)cc1 (configuration not stated)	·	?	3.1%	0.0%	10.4µM*
Cc1ccccc1-n1c(-c2ccco2)nc2ccccc2c1=O	-5.6%	-7.0%	12.9%	15.0%	?
